The list is not random: actives were taken first. Their share in the collection is about 6.7%.
C diff growth: C. difficile growth inhibition | 86,000 tested, 0.25% active | AID 1259249 | growth activity, negative = inhibition, % at 16 µg/mL (by protocol) | Clostridium difficile clinical isolate growth, OD600, 24 h; stronger effect = lower value;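 active means mean growth activity at or below -80% and every replicate also at or below -80%; inconclusive means mean at or below -80% but some replicate above -80%; inactive means mean growth activity above -80%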
T cruzi growth-1: T. cruzi proliferation inhibition | AID 624255 | 77,000 tested, 5.9% active | inhibition, % at 8.34 µM | T. cruzi beta-gal in NIH3T3, GalScreen luminescence, 90 h;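 active means mean inhibition above about 93%, with at least 55% of replicates each passing it, limit read from the data, passing the limit was not always enough; inconclusive means only one of those two conditions holds; inactive means neither condition holds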
Pf Dd2 growth: inhibitors of Plasmodium falciparum Dd2 growth. 94,000 tested, 2.3% active. activity change, % at 10 µM. P. falciparum Dd2 growth, SYBR Green, 72 h; stronger effect = lower value; in the data active means activity change below about -80%; inconclusive means no clear call, values can overlap the other calls
T cruzi growth-2: inhibitors of T. cruzi proliferation; shares compounds with T cruzi growth-1; T. cruzi beta-gal in NIH3T3, GalScreen luminescence, 90 h; inhibition, % at 8.35 µM; 5,600 tested, 72% active; AID 651739;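 active means mean replicate inhibition above about 95% and at least 55% of replicates individually reaching it, limit read from the data; inconclusive means only one of the two criteria is met; inactive means neither criterion is met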
T cruzi growth-3: Trypanosoma cruzi proliferation inhibition. shares compounds with T cruzi growth-1. T. cruzi beta-gal in NIH3T3, GalScreen luminescence, 90 h. inhibition, % at 2.09 µM. 5,600 tested, 21% active;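 active means mean inhibition above about 95%, with at least 55% of replicates also reaching it, limit read from the data; inconclusive means meets just one of the two conditions; inactive means meets neither condition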
3T3 cytotox: kills mouse NIH/3T3 fibroblasts; AID 651742; cytotoxicity (signal decrease), % at 8.35 µM; NIH/3T3 viability, CellTiter-Glo ATP luminescence, 90 h; shares compounds with T cruzi growth-1; 5,600 tested, 14% active;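 active means mean signal decrease across replicates above about 35% based on untreated-well scatter, with enough replicates individually passing, limit read from the data; inconclusive means no rule stated though some were filed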
NIH3T3 tox 2: cytotoxicity in mouse NIH/3T3 fibroblasts | shares compounds with T cruzi growth-1 | NIH/3T3 viability, CellTiter-Glo ATP luminescence, 90 h | inhibition, % at 24.9 µM | 5,600 tested, 56% active | AID 651744;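 active means mean loss of cell viability signal at or above a set limit, and enough replicates individually reaching it; inconclusive means meets only the mean limit or only the replicate share; inactive means meets neither condition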
Each line names hits and unclear results; the compound was inactive in the other large screens (follow-up assays come after a bar, where shown); ! = not active in a repeat.

C/C=C/c1ccccc1[C@H]1[C@@H](CO)N(C(=O)Nc2ccccc2F)[C@H]1C#N	none (no result: T cruzi growth-1)
COc1ccc(C#Cc2ccc([C@@H]3[C@H]4CN(C(=O)Nc5ccccc5F)CCCCN4[C@H]3CO)cc2)cc1	none
OC[C@@H]1Nc2ccc(C3=CCCCC3)cc2[C@@H]2[C@H]1CCN2Cc1nccs1	none (no result: T cruzi growth-1)
C[C@@H]1CN([C@@H](C)CO)C(=O)c2cc(NC(=O)Nc3ccc4c(c3)OCO4)ccc2O[C@@H](C)CCCCO[C@H]1CN(C)C(=O)Nc1cccc2ccccc12	none
COc1ccc(OC(=O)N(C)C[C@@H]2OCc3ccccc3-c3ccccc3C(=O)N([C@@H](C)CO)C[C@@H]2C)cc1	none
Cc1ccccc1-c1cnc2c(c1)C(=O)N([C@@H](C)CO)C[C@@H](C)[C@@H](CN(C)C(=O)c1ccc(F)cc1)O2	none (no result: T cruzi growth-1)
Cc1ccc(S(=O)(=O)N(C)C[C@H]2OCCCC[C@@H](C)Oc3ccc(NC(=O)Nc4cccc5ccccc45)cc3C(=O)N([C@@H](C)CO)C[C@@H]2C)cc1	none (no result: T cruzi growth-1)
O=C(C[C@H]1CC[C@H]2[C@@H](COC[C@H](O)CN2S(=O)(=O)c2ccc(F)cc2)O1)N[C@H]1CCN(Cc2ccccc2)C1	T cruzi growth-1 100.2 | T cruzi growth-2 inactive | T cruzi growth-3 inactive | 3T3 cytotox inactive | NIH3T3 tox 2 inactive
O=C(Nc1ccc(Cl)cc1)N[C@@H]1CC[C@@H](CCNC(=O)c2cc(Cl)cc(Cl)c2)O[C@H]1CO	none (no result: T cruzi growth-1)
COCC(=O)N[C@@H]1CC[C@@H](CC(=O)N2CCCCC2)O[C@H]1CO	none (no result: C diff growth)
Cc1noc(C)c1S(=O)(=O)N(C)C[C@H]1OCCCC[C@@H](C)Oc2ccc(NS(=O)(=O)c3ccc(F)cc3)cc2C(=O)N([C@@H](C)CO)C[C@H]1C	T cruzi growth-1 96.9 | T cruzi growth-2 103.1 | T cruzi growth-3 inactive | 3T3 cytotox inactive | NIH3T3 tox 2 inactive
COc1ccc(NC(=O)Nc2ccc3c(c2)C(=O)N([C@H](C)CO)C[C@@H](C)[C@H](CN(C)S(=O)(=O)c2ccc(C)cc2)OCCCC[C@@H](C)O3)cc1	none (no result: C diff growth, T cruzi growth-1)
C[C@H](CO)N1C[C@H](C)[C@H](CN(C)C(=O)Nc2cccc3ccccc23)Oc2ncc(-c3cccc(C(F)(F)F)c3)cc2C1=O	T cruzi growth-1 107 (no result: C diff growth) | T cruzi growth-2 100 | T cruzi growth-3 inactive | 3T3 cytotox 44 | NIH3T3 tox 2 104
C[C@@H]1CCCCO[C@H](CN(C)C(=O)Nc2ccc(F)cc2)[C@@H](C)CN([C@H](C)CO)C(=O)c2cc(NS(=O)(=O)c3cccs3)ccc2O1	none
C[C@H](CO)N1C[C@H](C)[C@@H](CN(C)C(=O)NC2CCCCC2)OCCCC[C@H](C)Oc2ccc(NC(=O)Nc3ccc(C(F)(F)F)cc3)cc2C1=O	none
C[C@@H]1CCCCO[C@@H](CN(C)Cc2ccc3c(c2)OCO3)[C@@H](C)CN([C@H](C)CO)C(=O)c2cc(NS(=O)(=O)c3ccc(F)cc3)ccc2O1	none (no result: C diff growth)
C/C=C/c1ccc([C@@H]2[C@@H](C#N)N(c3ncc(CC)s3)[C@H]2CO)cc1	T cruzi growth-1 101.8 | T cruzi growth-2 95.9 | T cruzi growth-3 inactive | 3T3 cytotox inactive | NIH3T3 tox 2 52.8
COc1ccc(S(=O)(=O)N2CC[C@H]3[C@H](CO)Nc4ccc(Br)cc4[C@H]32)cc1	none
C[C@H]1CCCCO[C@H](CN(C)C(=O)C2CCCCC2)[C@@H](C)CN([C@@H](C)CO)C(=O)c2cc(NC(=O)Nc3ccc4c(c3)OCO4)ccc2O1	T cruzi growth-1 inconclusive
C[C@H](CO)N1C[C@H](C)[C@@H](CN(C)S(=O)(=O)c2ccc(F)cc2)OCCCC[C@H](C)Oc2ccc(NC(=O)Nc3ccc(C(F)(F)F)cc3)cc2C1=O	none (no result: C diff growth)
Cc1ccc(S(=O)(=O)N(C)C[C@@H]2OCCCC[C@H](C)Oc3ccc(NC(=O)Nc4ccc5c(c4)OCO5)cc3C(=O)N([C@H](C)CO)C[C@@H]2C)cc1	T cruzi growth-1 119 (no result: C diff growth) | T cruzi growth-2 111 | T cruzi growth-3 105 | 3T3 cytotox inactive | NIH3T3 tox 2 inactive
COc1ccc(NC(=O)Nc2ccc3c(c2)C(=O)N([C@@H](C)CO)C[C@H](C)[C@H](CN(C)C(=O)Nc2ccc(F)cc2)OCCCC[C@H](C)O3)cc1	none
O=C(C[C@@H]1C=C[C@H](NC(=O)Nc2ccc3c(c2)OCO3)[C@@H](CO)O1)NCc1ccc(F)cc1	none
O=C(Nc1ccc(Cl)cc1)N1C[C@H]2[C@@H](c3ccccc31)[C@@H](CO)N2CC1CCCCC1	T cruzi growth-1 108.8 | T cruzi growth-2 105.7 | T cruzi growth-3 inactive | 3T3 cytotox inactive | NIH3T3 tox 2 103.5
COc1ccc(NC(=O)Nc2ccc3c(c2)CC(=O)N([C@H](C)CO)C[C@H](C)[C@@H](CN(C)Cc2ccc(Cl)c(Cl)c2)O3)cc1	none
COc1cccc(S(=O)(=O)N(C)C[C@H]2Oc3ncc(-c4cccc(C(=O)N(C)C)c4)cc3C(=O)N([C@@H](C)CO)C[C@@H]2C)c1	none
COc1ccc(NC(=O)N2CCCCN3[C@@H](CO)[C@H](c4ccc(-c5ccccc5C)cc4)[C@@H]3C2)cc1	T cruzi growth-1 102 | T cruzi growth-2 101 | T cruzi growth-3 inactive | 3T3 cytotox inactive | NIH3T3 tox 2 104
OC[C@H]1[C@H](c2ccc(-c3ccccc3F)cc2)[C@@H]2CN(Cc3cccnc3)CCCCN12	none
C[C@H]1CN([C@@H](C)CO)S(=O)(=O)c2ccc(C#CC3(O)CCCC3)cc2O[C@H]1CN(C)C(=O)c1ccccc1	none
C[C@@H]1CCCCO[C@@H](CN(C)C(=O)Nc2ccc3c(c2)OCO3)[C@@H](C)CN([C@H](C)CO)C(=O)c2cc(NS(=O)(=O)c3ccc(Cl)cc3)ccc2O1	none
CN1c2ccc(-c3cccc(F)c3)cc2[C@@H]2[C@@H](CCN2C(=O)C2CC2)[C@H]1CO	T cruzi growth-1 100 | T cruzi growth-2 102 | T cruzi growth-3 101 | 3T3 cytotox inactive | NIH3T3 tox 2 91
Cc1noc(C)c1S(=O)(=O)Nc1ccc2c(c1)C(=O)N([C@@H](C)CO)C[C@H](C)[C@@H](CN(C)Cc1ccncc1)OCCCC[C@H](C)O2	none
OC[C@H]1[C@H](c2ccc(-c3ccccc3F)cc2)[C@@H]2CN(Cc3ccncc3)CCCCN12	T cruzi growth-1 106 | T cruzi growth-2 101 | T cruzi growth-3 inactive | 3T3 cytotox inactive | NIH3T3 tox 2 103
COc1ccc(NC(=O)N(C)C[C@@H]2OCCCC[C@H](C)Oc3ccc(NC(=O)Nc4ccc(C(F)(F)F)cc4)cc3C(=O)N([C@@H](C)CO)C[C@H]2C)cc1	T cruzi growth-1 97 | T cruzi growth-2 111 | T cruzi growth-3 inconclusive | 3T3 cytotox inactive | NIH3T3 tox 2 inconclusive

Compound activity (PubChem)
